Measured values published in the supplement of paper PMC13094657.
± gives the standard deviation of the averaged measurements.

Tests used:
MDA-MB-231 [1] = assay: cell viability relative to vehicle unstimulated control (fraction); higher = more viable cells; details: pre-treatment time: 18 h then 24 h IFNg/TNF
MDA-MB-231 [2] = assay: kynurenine production, fold change vs DMSO IFNg/TNF control; higher = more kynurenine produced (less inhibition); details: pre-treatment time: 18 h then 24 h IFNg/TNF
Outline: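 In 96-well plates, MDA-MB-231 cells (7 × 10^4/well) were given 24 h to settle, pre-treated for 18 h with each natural product in 0.1% DMSO, and stimulated for 24 h with IFNγ (1 U/ml) and TNF (6.25 ng/ml) at 37°C. Supernatants were processed with trichloroacetic acid and p-dimethylaminobenzaldehyde and read at 492 nm against 0–100 μM standards. In the first screening round, kynurenine production, as fold change over same-plate cytokine-stimulated vehicle wells, was averaged over duplicate plates.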
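For cell viability relative to vehicle unstimulated control in this document: viability of the cells left after supernatant collection, read with Deep Blue dye added for 4 h, as absorbance at 570 nm minus 600 nm.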

SMILES	cell viability (MDA-MB-231 [1])	kynurenine production (MDA-MB-231 [2])
O[C@@H]1[C@@H](O)[C@@H](OC/C=C/c2ccccc2)O[C@H](CO[C@@H]2OC[C@H](O)[C@H](O)[C@H]2O)[C@H]1O [Rosavin] (compound dose: 10 uM)	1.003 ± 0.0045	0.882 ± 0.2
C=C(C)C(=O)O[C@H]1CC2=C[C@@H](C/C(C)=C/[C@H]3OC(=O)C(=C)[C@H]13)OC2=O [Deoxyelephantopin] (compound dose: 10 uM)	0.768 ± 0.041	0.117 ± 0.06
CC(C)(O)CCC(=O)[C@](C)(O)C1[C@H](O)C[C@@]2(C)[C@@H]3CC=C4[C@@H](C[C@H](O)[C@@H](O)C4(C)C)[C@]3(C)C(=O)C[C@]12C (some centres undefined) [Cucurbitacin IIb] (compound dose: 10 uM)	0.943 ± 0.021	0.826 ± 0.27
C=C1C(=O)O[C@H]2C1CC[C@@](C)(O)C13C=CC(C)(C21)C1(C3)C(=O)O[C@@H]2C3C(C)=CCC3[C@](C)(O)[C@H](OC(C)=O)CC21 (some centres undefined) [Handelin] (compound dose: 10 uM)	0.83 ± 0.29	0.709 ± 0.3
C=C1CCC[C@]2(C)C[C@]3(O)OC(=O)C(C)=C3C[C@@H]12 [Atractylenolide III] (compound dose: 10 uM)	1.015 ± 0.0091	0.763 ± 0.15
OC[C@H]1O[C@@H](O[C@@H]2OC=C[C@H]3[C@H](O)[C@@H]4O[C@]4(CO)[C@@H]23)[C@H](O)[C@@H](O)[C@@H]1O [Catalpol] (compound dose: 10 uM)	0.896 ± 0.28	0.704 ± 0.58
O=C1C[C@@H](c2ccc(O)cc2)Oc2cc(O)cc(O)c21 [Naringenin] (compound dose: 10 uM)	0.921 ± 0.013	0.772 ± 0.011
CC1(C)CC[C@]2(C(=O)O)CC[C@]3(C)C(=CC[C@@H]4[C@@]5(C)CCC(=O)C(C)(C)[C@@H]5CC[C@]43C)[C@@H]2C1 [Oleanonic acid] (compound dose: 10 uM)	0.957 ± 0.031	1.136 ± 0.0017
C[C@H](CC[C@@H](O[C@@H]1O[C@H](CO[C@@H]2O[C@H](CO)[C@@H](O)[C@H](O)[C@H]2O)[C@@H](O)[C@H](O)[C@H]1O[C@@H]1O[C@H](CO)[C@@H](O)[C@H](O)[C@H]1O)C(C)(C)O)[C@H]1CC[C@@]2(C)[C@@H]3CC=C4[C@@H](CC[C@H](O[C@@H]5O[C@H](CO)[C@@H](O)[C@H](O)[C@H]5O)C4(C)C)[C@]3(C)[C@H](O)C[C@]12C [Siamenoside I] (compound dose: 10 uM)	1.14 ± 0.34	1.1 ± 0.063
COc1ccc(-c2coc3cc(O)ccc3c2=O)cc1 [Formononetin] (compound dose: 10 uM)	0.988 ± 0.032	0.873 ± 0.0092
C[C@]1(OC(=O)/C=C/c2ccccc2)C[C@@H](O)[C@]2(O)C=CO[C@@H](O[C@@H]3O[C@H](CO)[C@@H](O)[C@H](O)[C@H]3O)[C@@H]21 [Harpagoside] (compound dose: 10 uM)	0.987 ± 0.013	0.91 ± 0.17
O=C(O)/C=C/c1ccccc1 [Trans-cinnamic acid] (compound dose: 10 uM)	1.02 ± 0.019	0.882 ± 0.022
CC(=O)OCC1=CO[C@@H](OC(=O)CC(C)C)[C@H]2C1=C[C@H](OC(=O)CC(C)C)[C@]21CO1 [Valepotriate] (compound dose: 10 uM)	0.185 ± 0.028	0.321 ± 0.04
C=C1C[C@@]23CC[C@H]4[C@@](C)(CCC[C@@]4(C)C(=O)O[C@@H]4O[C@H](CO)[C@@H](O)[C@H](O)[C@H]4O)[C@@H]2CC[C@]1(O[C@@H]1O[C@H](CO)[C@@H](O)[C@H](O)[C@H]1O[C@@H]1O[C@H](CO)[C@@H](O)[C@H](O)[C@H]1O)C3 [Stevioside] (compound dose: 10 uM)	1.05 ± 0.015	0.959 ± 0.14
CC(C)=CCC[C@@](C)(O)[C@H]1CC[C@]2(C)[C@@H]1[C@H](O)C[C@@H]1[C@@]3(C)C[C@@H](O)[C@H](O[C@@H]4O[C@H](CO)[C@@H](O)[C@H](O)[C@H]4O[C@@H]4O[C@H](CO)[C@@H](O)[C@H](O)[C@H]4O)C(C)(C)[C@@H]3CC[C@]12C [Gypenoside LI] (compound dose: 10 uM)	0.936 ± 0.084	0.724 ± 0.1
C[C@H]1O[C@@H](Oc2c(-c3cc(O)c(O)c(O)c3)oc3cc(O)cc(O)c3c2=O)[C@@H](O)[C@@H](O)[C@@H]1O [Myricitrin] (compound dose: 10 uM)	0.988 ± 0.021	0.694 ± 0.16
C=CC(C)(O)CCC=C(C)CCC=C(C)C (mixture of isomers) [Nerolidol] (compound dose: 10 uM)	1.01 ± 0.043	0.798 ± 0.2
